WT yeast gro inh: growth inhibition of WT strain, primary screen, mitochondrial fusion inhibitor project, WT and mutant strains, chemical genetic. mitochondrial fusion phenotypic screen. inhibition, % at 10 µM. 190,000 compounds, 2.1% hits. AID 1362, 2008; in the data active = inhibition above about 58%; tested in S. cerevisiae
zVAD death inh: inhibitors of zVAD-triggered necroptosis, primary screen, L929 cells. L929 zVAD necroptosis rescue, ATP luminescence, 24 h; with zVAD 60 µM. viability rescue, % at 10 µM. 220,000 compounds, 0.38% hits;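 active = activation, scaled between plate controls, above about 75%, limit read from the data; inactive = activation under that limit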;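 note: 0% = zVAD with DMSO and 100% = DMSO alone without zVAD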
PKD1 kinase inh: inhibitors of human PKD1 kinase, biochemical, fluorescence polarization. Serine/threonine-protein kinase D1 (Homo sapiens), Q15139. PKD1 kinase fluorescence polarization assay. inhibition, % (no concentration beside the values). 200,000 compounds, 0.056% hits. AID 797, 2007; in the data active = inhibition above about 50%
Target sequence (Q15139 whole entry, looked up): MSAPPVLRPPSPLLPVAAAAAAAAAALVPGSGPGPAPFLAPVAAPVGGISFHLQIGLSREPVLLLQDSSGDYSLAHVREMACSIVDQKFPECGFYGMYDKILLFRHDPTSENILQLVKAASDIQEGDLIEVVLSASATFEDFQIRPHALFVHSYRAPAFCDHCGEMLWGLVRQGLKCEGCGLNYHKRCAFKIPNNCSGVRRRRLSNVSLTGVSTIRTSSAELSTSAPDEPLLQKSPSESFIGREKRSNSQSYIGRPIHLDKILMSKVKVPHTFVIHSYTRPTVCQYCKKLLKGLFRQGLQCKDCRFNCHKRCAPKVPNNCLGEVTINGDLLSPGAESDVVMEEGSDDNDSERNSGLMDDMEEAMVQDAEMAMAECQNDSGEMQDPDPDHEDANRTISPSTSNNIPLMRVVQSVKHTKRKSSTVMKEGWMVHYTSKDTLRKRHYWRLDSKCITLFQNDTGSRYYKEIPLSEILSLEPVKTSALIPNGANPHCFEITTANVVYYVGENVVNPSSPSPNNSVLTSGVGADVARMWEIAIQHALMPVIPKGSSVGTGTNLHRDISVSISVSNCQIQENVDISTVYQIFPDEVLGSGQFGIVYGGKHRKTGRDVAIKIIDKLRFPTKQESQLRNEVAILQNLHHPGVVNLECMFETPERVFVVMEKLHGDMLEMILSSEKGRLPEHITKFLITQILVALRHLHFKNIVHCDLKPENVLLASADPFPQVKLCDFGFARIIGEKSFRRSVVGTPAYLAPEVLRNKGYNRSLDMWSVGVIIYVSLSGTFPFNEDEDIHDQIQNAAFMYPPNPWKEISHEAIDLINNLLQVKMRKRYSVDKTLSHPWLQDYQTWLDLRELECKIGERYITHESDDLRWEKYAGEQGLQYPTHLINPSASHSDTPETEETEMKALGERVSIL
PERK inhibitor: block of dimerizer-induced PERK translation repression, primary screen, PERK inhibitor project, CHO PERK-DD cells, SEAP luminescence, HTS | AID 1416, 2008 | inhibition, % at 5.6 µM | CHO PERK-DD fusion, SEAP luminescence translation reporter | 220,000 compounds, 0.17% hits | Eukaryotic translation initiation factor 2-alpha kinase 3 (Homo sapiens), Q9NZJ5;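 active = inhibition above the mean inhibition of all tested compounds plus 3 SD, set separately per screening campaign, cut at about 2.9% in these data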;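 note: PERK kinase domain activated by AP20187 dimerizer at 100 nM; 0% = DMSO with dimerizer and 100% = rapamycin at 8.4 µM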
TNF death inh: inhibitors of TNF-alpha triggered necroptosis, primary screen, cell-based, Jurkat FADD-/-, single concentration. Jurkat FADD-/- TNF necroptosis rescue, ATP luminescence, 24 h; 0 = TNF only, 100 = no-TNF cells. activation (protection from cell death), % at 10 µM. 220,000 compounds, 0.068% hits;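 active = activation, meaning protection from cell death, of at least 50% relative to plate controls; inactive = activation below 50%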;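 note: necroptosis triggered by 40 ng/mL TNF-alpha added together with compound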
Redox H2O2 prof: compounds producing H2O2 with reducing agent – biochemical, NIH compound library profiling, artefact control for MLSCN library redox annotation, primary screen; activation, % at 10 µM; 200,000 compounds, 0.03% hits; AID 878, 2007; DTT-dependent redox cycling H2O2, phenol red/HRP absorbance; 100% = 100 µM peroxide control, 0% = buffer;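 active = activation of at least 50% relative to the plate's high and low controls in the primary single-dose screen; inactive = activation below 50%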;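 note: compound incubated with DTT at 0.8 mM final as the reducing agent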
The depositor's hits bear a star. Compounds with a hit are over-represented: about 2.4% of the library has one in this group of screens.

Screening CCc1nnc(NC(=O)Cc2cc(OC)c(OC)c(OC)c2)s1 returned WT yeast gro inh -8, zVAD death inh -1, PKD1 kinase inh -6, PERK inhibitor 0, TNF death inh 0 and Redox H2O2 prof 0.
`Cc1c(NC(=O)OCCNC(=O)COc2c(Cl)cccc2Cl)sc(=S)n1C` gave WT yeast gro inh 4, zVAD death inh 0, PKD1 kinase inh -7, PERK inhibitor 0, TNF death inh -3 and Redox H2O2 prof 2.
Screening CC(=O)Cc1nsc(NC(=O)c2ccc(-c3ccc(Cl)cc3Cl)o2)n1 returned WT yeast gro inh 31, zVAD death inh 0, PKD1 kinase inh -3, PERK inhibitor 0, TNF death inh 0 and Redox H2O2 prof 0.
`CNC(=S)N(CCc1c(C)[nH]c2ccc(C)cc12)Cc1ccco1` gave WT yeast gro inh 16, zVAD death inh 2, PKD1 kinase inh -9, PERK inhibitor 0, TNF death inh -4 and Redox H2O2 prof 0.
`NS(=O)(=O)c1ccc(NC(CNS(=O)(=O)c2ccccc2)c2ccccc2)cc1` (stereo not drawn) gave WT yeast gro inh 1, zVAD death inh -1, PKD1 kinase inh -2, PERK inhibitor 0, TNF death inh 0 and Redox H2O2 prof -2.
Cc1ccc(-n2c(SCC(=O)Nc3cccc(S(N)(=O)=O)c3)nc3ccccc32)cc1 was read as WT yeast gro inh -29, zVAD death inh 0, PKD1 kinase inh -9, PERK inhibitor 0, TNF death inh 0 and Redox H2O2 prof 0.
Screening Cc1cccc(Nc2nc(N)c([N+](=O)[O-])c(N3CCCC(C)C3)n2)c1 (stereo not drawn) returned WT yeast gro inh 93*, zVAD death inh 2, PKD1 kinase inh 33, PERK inhibitor 0, TNF death inh 2 and Redox H2O2 prof 2.
C(=C\c1ccccc1)/CN1CCN(C(c2ccccc2)c2ccccc2)CC1 was read as WT yeast gro inh 70*, zVAD death inh 10, PKD1 kinase inh 6, PERK inhibitor -1, TNF death inh 1 and Redox H2O2 prof 1.
For CCOC(=O)c1sc(NC(=O)CSc2n[nH]c(-c3ccccc3)n2)c(C#N)c1C the results were WT yeast gro inh 77*, zVAD death inh 0, PKD1 kinase inh -3, PERK inhibitor 0, TNF death inh 0 and Redox H2O2 prof 0.
Screening CCC(C)(C)NC(=S)Nc1ccccc1C returned WT yeast gro inh 27, zVAD death inh 0, PKD1 kinase inh -6, PERK inhibitor 0, TNF death inh 0 and Redox H2O2 prof -2.
Cc1ccc(OCCSc2nc(NC(C)C)nc(NC(C)C)n2)cc1 was read as WT yeast gro inh 72*, PKD1 kinase inh -13, PERK inhibitor -1, TNF death inh -1 and Redox H2O2 prof -1.
CCCCSc1nnc(-c2ccc(C)cc2)c2ccccc12 was read as WT yeast gro inh 78*, zVAD death inh 1, PKD1 kinase inh -11, PERK inhibitor 0, TNF death inh 3 and Redox H2O2 prof 0.
`Cc1ncoc1C(=O)N1CCCC(C(=O)c2ccc(-c3ccccc3)cc2)C1` (stereo not drawn) gave WT yeast gro inh 68*, zVAD death inh 6, PKD1 kinase inh -3, PERK inhibitor 0, TNF death inh -1 and Redox H2O2 prof 0.
For CNC(=S)N/N=C/c1cccc(OCc2ccccc2F)c1 the results were WT yeast gro inh 67*, zVAD death inh 0, PKD1 kinase inh -3, PERK inhibitor 0, TNF death inh -3 and Redox H2O2 prof -1.
Screening Cc1cc2c(NC(=O)Nc3ccc(F)cc3)cccc2nn1 returned zVAD death inh 0, PERK inhibitor 3.4* and TNF death inh -2.
